Compound activity (PubChem)
BJeLR lethal – MLPCN primary cell-based screen for lethality selective to Ras in HRASV12 cells; BJeLR (HRASV12) viability, CellTiter-Glo ATP luminescence, 48 h; inhibition, % (no concentration beside the values); 0.17% of 300,000 active; AID 1554, 2009; in the data active = inhibition above about 50%
ugtP null kill – growth inhibition of ugtP-null S. aureus, primary screen, RN4220 ugtP deletion, OD600; 16 h; growth inhibition, % (concentration not given with the values); AID 1259309, 2017; 0.54% of 330,000 active; in the data active = growth inhibition above about 68%;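 note: plate controls were untreated wells for no effect and antibiotic for full effect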
Sa RN4220 lethal – growth inhibition of S. aureus RN4220, primary screen, OD600; AID 1259311, 2017; inhibition, % (no concentration beside the values); 0.33% of 330,000 active; 16 h; in the data active = inhibition above about 85%;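 note: plate controls were untreated cells for no effect and reference antibiotic for full effect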
* = called active by the depositor; . = no result given. Rows were chosen to be rich in hits. Some 0.65% of all compounds tested hit in one or more screens of this group.

SMILES	BJeLR lethal	ugtP null kill	Sa RN4220 lethal
COC(=O)c1cc(C(=O)OC)cc(-n2c(C)cc(C(=O)CC#N)c2C)c1	-13	-7	1
CCOc1cc(C=NO)cc(Br)c1OCc1ccc(Cl)cc1	.	91*	-8
COc1cccc(N2CCN(C(=O)c3ccc(CS(=O)Cc4ccccc4Cl)o3)CC2)c1 (stereo not given)	0	4	-3
Clc1ccc(CN=C2Nc3ccccc3CS2)cc1	7	52	19
CCc1cc(=S)n2c([nH]c3ccccc32)c1C#N	19	76	74
O=C(Nc1ccc2nc3n(c(=O)c2c1)CCCCC3)c1c(F)ccc([N+](=O)[O-])c1F	75*	.	.
CN(CCOc1ccccc1Cl)Cc1ccccc1	4	0	5
CC[n+]1c(/C=C2\Sc3ccccc3N2C)ccc2cccc(C)c21	35	101*	100*
CCOC(=O)CNC(=O)c1cccnc1	-7	9	3
Cn1cnnc1SCC(=O)NC1CCCc2ccccc21 (stereo not given)	5	10	7
O=C(/C=C/c1ccc(O)cc1)OCc1occc(=O)c1O[C@@H]1OC(CO)[C@@H](O)[C@H](O)[C@@H]1O (stereo not given in full)	-7	.	.
CC(C)(C)c1nnc(N/N=C/c2ccccc2O)n(N)c1=O	62*	.	.
Cc1ccc(CS(=O)Cc2ccc(C(=O)N3CCN(c4ccccc4)CC3)o2)cc1 (stereo not given)	9	33	-3
COc1ccc(-c2nc3c(c(SCC(=O)N4CCOCC4)n2)COC(C)(C)C3)cc1	-3	8	2
CCN1C(=O)N(CC)C(=O)C2(Cc3ccccc3N3CCN(c4ccccc4)CC32)C1=O (stereo not given)	-1	89*	3
CC(Oc1ccc2c(-c3ccccc3)cc(=O)oc2c1)C(=O)NCCCn1ccnc1 (stereo not given)	4	-3	-4
O=C(O)c1cn(-c2ccc(N3CCCC3)c(F)c2)c2c(F)c(F)c(F)cc2c1=O	4	100*	8
O=C1CCc2ccccc2N1	2	6	11
CC(=O)N/C(=C\c1ccccc1)C(=O)OCc1ccc(C)cc1	7	4	1
COc1cc([N+](=O)[O-])cc(/C=N/NC(=O)C(C)Nc2cccc(C)c2)c1O (stereo not given)	11	.	.
Cc1ccc(CSCC(=O)Nc2ccccc2C(=O)O)cc1	9	2	0
Cc1ccc(CN=C2Nc3ccccc3CS2)cc1	-1	82*	41
O=P(Cc1ccccn1)(c1ccccc1)c1ccccc1	-3	-3	1
Cc1ccc(-c2nnc(-c3ccccc3)c(-c3ccccc3)n2)cc1	5	92*	-8
CCCCCCN1C=CC(=C2C(=O)c3ccccc3C2=O)C=C1	16	1	6
SMILES	BJeLR lethal	ugtP null kill	Sa RN4220 lethal
Fc1ccc(-[n+]2nc(Nc3ccccc3)sc2-c2c(Cl)cccc2Cl)cc1	10	.	.
Cc1cc(N)c2cc(NC(=O)/C=C/c3ccccc3Cl)ccc2n1	107*	6	0
O=S(=O)(Nc1cccc2ccccc12)c1ccccc1	2	-3	7
CCn1ccc(C(=O)NC2C(=O)N3C(C(=O)O)=C(C)CSC23)n1 (stereo not given)	5	7	9
CCOc1ccc(N2C(=O)/C(=C/c3ccc(C)o3)C(=O)NC2=S)cc1	0	-3	0
O=C(CC=NOCc1ccc(Cl)cc1Cl)c1ccc(Cl)cc1	.	-2	6
CCC(/C=C1\Sc2ccc(OC)cc2N1CCO)=C\c1sc2ccc(OC)cc2[n+]1CCO	.	96*	99*
O=C(Nc1cc(Cl)cc(Cl)c1)N1CCCC1	4	92	91*
Cc1c(Cl)c(C(F)F)nn1CC(=O)NC1C(=O)N2C(C(=O)O)=C(CSc3nnnn3C)CSC12 (stereo not given)	2	97*	100*
COc1cc(CNCc2ccccc2Cl)ccc1OCC(=O)NC1CCCCC1	0	2	0
O=C(NCc1cccnc1)c1ccc(S(=O)(=O)N2CCCCC2)cc1	3	0	5
CCNC(=S)NNC(=O)c1cc(-c2ccc(OCC)cc2)nc2ccccc12	54*	4	6
O=C(CSc1nnc(CNC(=O)c2ccccc2F)o1)Nc1ccc2c(c1)OCO2	9	2	2
C=CCOc1ccccc1CN(C(=O)CCl)c1ccc2c(c1)OCO2	125*	.	.
O=C(O)CCCN1C(=O)/C(=C\c2ccc(-c3nc4ccccc4s3)o2)SC1=S	5	100*	47
CC1CN(CC(=O)Nc2ccccc2Sc2ccccc2)CC(C)O1 (stereo not given)	-2	-11	11
O=[N+]([O-])c1ccccc1OCCOc1ccccc1[N+](=O)[O-]	-15	1	2
COc1ccc(NC(=O)Cc2ccc(Cl)c(Cl)c2)cn1	8	-1	5
CCCCc1ccc(-c2ccc(Br)cc2)nc1	-4	88*	18
CCOc1cc(C=NNC(=O)c2cc(-c3cccc(OC)c3)nc3ccccc23)ccc1O	.	0	-1
Cc1ccc(C(C)C)c(OCc2ccc(C(=O)NN=Cc3ccc(O)cc3O)cc2)c1	.	1	16
COc1ccc(C(=O)CC(=O)C(=O)Nc2ccc(C)c(Cl)c2)cc1	-2	97*	78
CCC(/C=C1\Sc2ccc(OC)cc2N1CC)=C\c1sc2ccc(OC)cc2[n+]1CCCS(=O)(=O)[O-]	33	-18	36
CN(C)C(=O)CS(=O)(=O)c1ccc(Cl)cc1	3	1	1
CCN1/C(=C/C(=O)c2ccco2)Sc2ccccc21	-5	.	.
SMILES	BJeLR lethal	ugtP null kill	Sa RN4220 lethal
C=Cn1c(C(=O)O)cc(CC)c1-c1ccccc1	5	11	11
Cc1sc2cc3c(c(C(=O)c4ccccc4)[n+]2c1C)-c1cccc2cccc-3c12	68*	100*	100*
CCN1CC(=O)Nc2cc(S(=O)(=O)N3CCOCC3)ccc21	-7	9	3
CC1=C(C(=O)O)N2C(=O)C(NC(=O)c3nn(C)cc3Cl)C2SC1 (stereo not given)	-1	7	4
Cc1nn(C)c(C)c1NC(=O)Nc1cccc(C(F)(F)F)c1	4	-5	5
COc1ccc(-c2csc(COC(=O)C(C)(C)C)n2)cc1	4	27	7
Cc1nn(-c2ccccc2)c(Cl)c1/C=C1\SC(=S)N(CCCCCC(=O)O)C1=O	-1	18	37
COc1cccc(N2CCN(C(=O)c3ccc(CS(=O)Cc4ccc(Cl)cc4)o3)CC2)c1 (stereo not given)	-16	92*	-7
Cc1ccc(C(=O)C2CC2)c(C)c1	.	2	3
FC(F)(F)c1cnc(NNC(=S)Nc2ccc(Cl)cc2)c(Cl)c1	20	70	92*
COc1cccc(NC(=O)c2ccc3c(c2)N(CC(=O)N2CCCCC2)C(=O)C(C)(C)O3)c1	1	9	0
Cc1cc(C)c2c(N)c(C(=O)c3ccc(Br)cc3)oc2n1	16	81	93*
O[C@@H](c1cc(C(F)(F)F)nc2c(C(F)(F)F)cccc12)[C@H]1CCCCN1	8	.	.
COc1ccccc1NC(=O)c1cc2cc(Br)ccc2cc1O	-2	100*	99*
CC(C)(C)C(=O)Nc1nnc(CCc2ccccc2)s1	14	1	6
CC(=O)OC1CCC2(C=NO)C(=CCC3C4CCC(=O)C4(C)CCC32)C1 (stereo not given)	.	5	5
COc1ccccc1C(=O)NC(=S)Nc1ccccc1N1CCCC1	-1	.	.
CCC(=O)N/N=C(\C)CC(=O)Nc1ccccc1-c1ccccc1	0	.	.
Cn1ncc2c(O/N=C(\N)c3ccc(C(C)(C)C)cc3)ncnc21	99*	.	.
O=C(O)c1cn(C2CCCCC2)c2ccccc2c1=O	-9	17	-9
